Measured values from PubChem BioAssay AID1508622 (National Center for Advancing Translational Sciences (NCATS), 2021).
A number with no mark means an inactive call. The call rests on the fitted dose curve; in most records, active means well fitted activation curve with a large enough effect; inconclusive means small, poorly fitted or top-dose-only effect; inactive means no such curve, though single readings can be large or run the other way.

Assay: Confirmatory qHTS for Identification of Small Molecule Activators of Huntingtin-Antisense Promoter Activity
Settings: HEK293 HTT-AS promoter firefly luciferase reporter, 24 h; series mostly up to 57.5 µM; activity change, positive = activation: at the top concentration
From the text: Assay Provider: Russell L. Margolis M.D.
Department Neurology, Johns Hopkins University School of Medicine, Baltimore, MD
Huntington's Disease (HD) is a neurodegenerative disorder caused by a CAG repeat expansion in exon 1 of huntingtin (HTT). While there are currently no disease-modifying treatments for HD, recent efforts have focused on development of nucleotide-based therapeutics to lower HTT expression. As an alternative to siRNA or oligonucleotide methods, we hypothesized that suppression of HTT expression might be accomplished by small molecules that either (1) directly decrease HTT expression by suppressing HTT promoter activity or (2) indirectly decrease HTT expression by increasing the promoter activity of HTT-AS, the gene antisense to HTT that appears to inhibit expression of HTT.
We developed and employed a high throughput screen for modifiers of HTT and HTT-AS promoter activity using luminescent reporter HEK293 cells; of the 52,041 compounds tested, we identified 898 replicable hits. We used a rigorous stepwise approach to assess compound toxicity and the capacity of the compounds to specifically lower huntingtin protein in 5 different cell lines, including HEK293 cells, HD lymphoblastoid cells, mouse primary neurons, HD iPSCs differentiated into cortical-like neurons, and HD hESCs. We found no compounds which were able to lower huntingtin without lowering cell viability in all assays, though the potential efficacy of a few compounds at non-toxic doses could not be excluded.
SEQUENCE No. (1, 2, 3, etc.); […] (e.g., Cells, Incubation, Reagent, etc.); VALUE and DESCRIPTION.
1; Reagent; 4 uL; 2,500 Hek293 luciferase reporter cells per wells
3; Compound; 23 nL; Control inhibitor / compound library
5; Reagent; 2.5 uL; Firefly Luc reagent; Dual-Glo Luciferase Reporter Assay System (Promega)
6; Time; 10 min; room temperature incubation
7; Detection; Luminescence; FLuc
NOTES (numbers refer to sequence above)
1; High-throughput screening, measuring luminescence from a Hek293 luciferase reporter, was performed in 1,536 well white-walled tissue-culture treated plates. 2,500 cells were plated in 4 uL of Opti-MEM per well using a Multidrop Combi Reagent Dispenser (ThermoFisher).
2; Assay plates were cultured for 24 hours.
3; Control inhibitor (PTC124; final concentration of 50 uM) and compound library (at final concentrations of 460 nM - 57.5 uM) were added to the assay plate using the Kalypsis Pintool Robotic System equipped with 1536 pinheads.
4; Cells were then incubated for 24 hours at 37C prior to luminescence measurements.
5; In all cases, luminescence was measured using the Dual-Glo Luciferase Reporter Assay System (Promega) following the manufacturer's instructions.
6; Room temperature incubation.
7; Luminescence signal was obtained using the PerkinElmer ViewLux plate reader. Results were normalized to vehicle control (0% activity) and zero RLU (-100% activity).

| SMILES | activity change, positive = activation [%] |
| --- | --- |
| Nc1c(C(=O)Nc2ccc(Cl)c(C(F)(F)F)c2)sc2nc3c(cc12)N1CCC3CC1 | -91.5 |
| Cc1cccc(-n2c(/C=C\c3cccc(Br)c3)nc3ccccc3c2=O)c1 | -4.07 |
| O=c1c2ccccc2nc(/C=C\c2ccc(F)cc2)n1-c1ccccc1F | -17 |
| CCOc1ccc(NC(=O)c2cccn(Cc3cccc(Cl)c3)c2=O)cc1 | -91.2 |
| COc1cccc(C2SCC(=O)Nc3c2c(C)nn3-c2ccc(C)c(Cl)c2)c1OC (configuration not stated) | -31.6 |
| O=c1c2ccccc2nc(/C=C/c2cccc3ccccc23)n1-c1ccccc1Cl | -10.9 |
| COc1ccc(-n2c(/C=C\c3ccccc3F)nc3ccccc3c2=O)cc1OC | -15.9 |
| Cc1cc(-n2c(/C=C/c3ccc(Br)s3)nc3ccccc3c2=O)ccc1Br | -10.7 |
| N#Cc1ccccc1NC(=O)c1cccn(Cc2ccccc2)c1=O | -45.2 |
| CCN(CC)C(=O)c1ccc(NC(=O)CCn2nc(-c3ccc(Cl)cc3)c3ccccc3c2=O)cc1 | -34.6 |
| Cc1ccc(-n2c(/C=C\c3ccc(F)c(F)c3)nc3ccccc3c2=O)c(C)c1 | -7.94 |
| Cc1ccc(-n2c(/C=C/c3ccc(Br)s3)nc3ccccc3c2=O)cc1 | -11.2 |
| COC(=O)c1ccc(NC(=O)c2cccn(Cc3ccccc3C)c2=O)cc1 | -84.1 |
| CCCCc1ccc(NC(=O)c2cccn(Cc3ccc(Cl)cc3)c2=O)cc1 | -94.5 |
| CCCOc1ccc(C2SCC(=O)Nc3c2c(C)nn3-c2cccc(C)c2)cc1OC (configuration not stated) | -25.4 |
| Cc1ccccc1Cn1cccc(C(=O)Nc2nc3ccccc3s2)c1=O | -57.1 |
| CC(C)N[C@@H]1CCn2c(=O)[nH]c3cccc(c32)[C@@H]1O | -4.14 |
| CSc1ccc(CN2CCN(C(=O)COc3cccc(C)c3)CC2)cc1 | -83.9 |
| CCN(CC)C(=O)N[C@@H]1C=C2c3cccc4[nH]cc(c34)C[C@@H]2N(C)C1 | -9.95 |
| CC(C)(O)C=CC(=O)[C@](C)(O)[C@H]1[C@H](O)C[C@]2(C)[C@@H]3CC=C4[C@@H](C=C(O)C(=O)C4(C)C)[C@]3(C)C(=O)C[C@@]12C | -94.1 |
| CCOC(=O)c1ccc(NC(=O)c2cccn(Cc3ccccc3F)c2=O)cc1 | -95.2 |
| O=C(N[C@H]1CN2CCC1CC2)c1ccc(Cl)cc1 | -6.33 |
